An excerpt weighted towards active compounds, which were near 20% of everything screened.
Pf growth 96h: P. falciparum growth inhibition at 96 hour, primary screen for plastid delayed-death inhibitors; AID 504834; Potency, µM (top dose mostly 28.7 µM), usual class: inhibitors; 6.9% of 320,000 active; P. falciparum luciferase reporter growth, 96 h
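Infected RBCs, 2% Hct / 0.05% parasitemia final; luciferase-reporter P. falciparum; cpd 96 h, 37 C, 5% CO2; luciferase detection reagent; luminescence.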
Cycloheximide cs: counter-screen for Shiga toxin inhibitors: cycloheximide protein synthesis inhibition | AID 2314 | 12% of 300,000 active | cell reporter, cycloheximide protein synthesis inhibition counterscreen | max response, %; in the data active means max response mostly above about 13%, no sharp cut-off; inactive means mostly below about 14%; further: read at 38.3 µM for the half of the compounds with a filed dose
HCMV inh: human cytomegalovirus inhibition; HFF cells, HCMV-luciferase reporter, 72 h; stronger effect = lower value; AID 1259415; activity change, negative = inhibition, % at 57.5 µM; 4.5% of 410,000 active; in the data active means activity change below about -60%; inconclusive means no clear call, values can overlap the other calls; inactive means above about -39%
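Screen run at 2 compound doses on HFFs infected with reporter HCMV, MOI 1 PFU/cell. Luciferase activity from cell lysates at 72 h post infection gave inhibition relative to buffer-only and Salinomycin wells.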
Pf growth 48h: P. falciparum growth inhibition at 48 hours (one generation); P. falciparum luciferase growth in erythrocytes, 48 h; Potency, µM (top dose mostly 28.7 µM), hits mostly inhibitors; 5.9% of 310,000 active; AID 504832
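In quantitative HTS format, infected erythrocytes bearing luciferase-reporter parasites were treated for a single generation at 37 C. Luminescence after adding detection reagent served as the growth measure.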
Shiga inhibitor: Shiga toxin inhibition. Vero cells, Shiga toxin protein synthesis inhibition reporter. inhibition, % at 38.7 µM. 9.2% of 290,000 active. AID 2315; in the data active means inhibition mostly above about 28%, no sharp cut-off; inactive means mostly below about 43%
Hits are given with their value; . = inactive; ? = inconclusive; / = no result shown; [ ] = another dose, or the depositor's remark. Unless noted, the call rests on the fitted dose curve; in most records, active means well fitted inhibition curve with a large enough effect; inconclusive means small, poorly fitted or top-dose-only effect, or another doubt; inactive means no such curve, though single readings can be large or run the other way.

SMILES	Pf growth 96h	Cycloheximide cs	HCMV inh	Pf growth 48h	Shiga inhibitor
c1ccc2c(c1)C(=NCC1CCCO1)NC2=NCC1CCCO1 (centres undefined)	.	.	.	.	.
O=C(CSc1ccc(S(=O)(=O)N2CCCCC2)cn1)Nc1ccccc1Br	?	/	.	?	/
O=C(O)CC1CCC(=C(Cl)Cl)C1 (centres undefined)	12µM	.	.	.	.
CN(C)C(=O)Oc1ccc(C(=O)c2ccccc2)cc1	/	40	.	.	42
O=[N+]([O-])c1ccc(/C=C2\CCC(C3=CCCC3)=C2N2CCOCC2)cc1	.	24.3	.	.	.
Cc1cc(C(C)(C)C)oc1C(=O)N1CCN(C(=O)c2oc(C(C)(C)C)cc2C)CC1	/	.	-66.5	?	.
CCCc1ccc(C(=O)NC(=O)c2ccccc2O)cc1	0.37µM	23	-89	0.066µM	.
CCOc1ccc(N(C)S(=O)(=O)c2ccc3[nH]cc(C(=O)NCCOC)c(=O)c3c2)cc1	.	.	.	?	.
CC(Sc1nnc(-c2ccncc2)n1C)C(=O)NCC1CCCO1 (centres undefined)	.	/	.	.	/
N=c1oc2ccccc2cc1C(=O)Nc1ccc(F)cc1	.	29	.	.[0.00184 µM]	92
NCCCC[C@H](N)C(=O)N[C@@H](CCCN=C(N)N)C(=O)N1CCC[C@H]1C(=O)N1CCC[C@H]1C(=O)NCC(=O)N[C@@H](Cc1ccccc1)C(=O)N[C@@H](CO)C(=O)N1CCC[C@H]1C(=O)N[C@@H](Cc1ccccc1)C(=O)O	/	.	/	/	.
Cc1ccc(CNC(=O)CCS(=O)(=O)c2ccc3c(c2)NC(=O)CO3)cc1	.	.	.	.	.
COc1ccc(SCC(Cc2ccccc2)N2CCN(CC(C)C)CCC2=O)cc1 (centres undefined)	/	30	/	/	53
CCCS(=O)(=O)c1nc(S(=O)(=O)c2ccc(C)cc2)c(NCC(C)C)s1	/	/	.	/	/
Cc1cc(NC(=O)CCS(=O)(=O)c2ccc3c(c2)NC(=O)C(C)S3)ccc1Br (centres undefined)	.	.	/	.	.
COc1ccc(C2=NN3C(=O)c4c(ccc(OC)c4OC)C3C2)cc1 (centres undefined)	.	.	.	2.6µM	.
CCOc1ccccc1NC(=O)N1CCc2cc(S(=O)(=O)N3CCC(C)CC3)ccc21	/	/	.	/	/
CCOC(=O)/C(Sc1nc(-c2ccccc2)cc(-c2ccccc2)c1C#N)=C(\C)O	.	.	.	.[0.00184 µM]	.
COc1ccc(C(=O)Nc2c(Cl)cc(Cl)cc2C(=O)NCCN2CCOCC2)cc1	.	.	.	.	.
COc1cc(NC(=O)COc2ccc(C)c(C)c2)ccc1NC(=O)c1ccco1	.	.	.	7.4µM	.
O=C(CN(C(=O)CNC(=O)c1ccco1)c1ccccc1F)NC1CCCCC1	.	.	.	.	.
C=CCN1CC[C@]23c4c5ccc(O)c4OC2C(=O)CC[C@@]3(O)[C@H]1C5 (some centres undefined)	/	/	.	/	/
Cc1ccc(-n2c(SCC(=O)N3CCN(c4ccccn4)CC3)nnc2N2CCCC2)cc1	8.28µM	/	?	9.28µM	/
Cc1ccc2c(=O)n3c(nc2c1)C(Cc1ccc(O)cc1)NC(=O)c1cc2ccccc2cc1-3 (centres undefined)	/	/	-65.5	/	/
CCCCCCc1ccc(-c2ncc(N)cn2)cc1	.	60	.	.	122
SMILES	Pf growth 96h	Cycloheximide cs	HCMV inh	Pf growth 48h	Shiga inhibitor
CCN1C(=O)[C@@H]2[C@@H](c3ccc(-c4ccc5c(c4)OCO5)cc3)N3CCCC[C@@]3(C(=O)OC)[C@@H]2C1=O	13.1µM	/	.	?	/
CCOc1ccc(C(=O)c2cn(Cc3ccc(Cl)cc3)c3cc(OC)c(OC)cc3c2=O)cc1	/	/	.	/	/
O=C(CSc1ncccn1)N1CCCc2ccccc21	?	11	.	.	.
O=C(O)COc1ccc(/C=N/NC(=O)Cc2ccc(Cl)cc2)cc1	.	.	-101	?	.
Clc1ccc(CN2CCC(c3ccccc3)CC2)cc1	.	.	-103	.	.
CCOc1ccc(C(=O)C(CCC(CN(C)C)C(=O)c2ccc(OCC)cc2)CN(C)C)cc1 (centres undefined)	?	.	-99	?	.
COc1ccccc1-c1cc(C(=O)N/N=C/c2ccoc2)c2ccccc2n1	.	.	.	9.28µM	.
COC(=O)C1CCN(Cc2nnc(-c3ccccc3)o2)CC1	.	24	.	.	59
O=C(NCCN1C(=O)S/C(=C\c2ccc(F)cc2)C1=O)C1CCN(S(=O)(=O)c2cccs2)CC1	.	.	.	.	.
Cc1ccc2c(c1)N(C(=O)CCC(=O)NCc1cccs1)CC(C)O2 (centres undefined)	/	/	.	/	/
FC(F)(F)c1ccc(-c2csc(-c3ccno3)n2)cc1	.	39	.	.	84
O/N=C/c1ccnc(SCc2ccc(Cl)cc2)n1	.	51.2	.	.	74.7
Cc1nnc(N/N=C\c2ccc(-c3ccccc3[N+](=O)[O-])o2)n1N	?	.	.	.	.
Cn1ncc2c1ncn1nc(COc3ccc4ccccc4c3)nc21	?	40	.	.	.
COc1ccccc1NC(=O)Nc1ccc(Br)cn1	.	.	.	.	.
COC(=O)C[C@H]1c2cc(F)ccc2S(=O)(=O)N1C(C)C	/	/	.	/	/
CC(=O)Nc1ccc(NC(=O)CSc2nncn2C)cc1	?	.	.	.	.
COc1ccc(OC)c(/C=N/Nc2nncn2/N=C/c2cc(OC)ccc2OC)c1	?	.	.	.	.
Cc1nn(-c2ccccc2)c(C)c1/C=N/NC(=O)c1ccc(F)cc1	/	/	.	/	/
CCc1cc(C(=O)NCC(c2cccs2)N2CCOCC2)sc1C (centres undefined)	?	/	?	.	/
CCOc1cc(/C=C/c2nc3ccccc3c(=O)[nH]2)ccc1O	.	45	.	/	50
CCN(CC(=O)Nc1c(F)cccc1F)C(=O)CSCC(=O)Nc1ccc(OC)cc1	.	/	?	.	/
O=C(c1ccco1)N1CCN(c2ncnc3c2oc2ccccc23)CC1	/	41	.	.	63
CC1C[N+](=C2C=C(N3CCOCC3)CC(C)(C)C2)CC(C)O1 (centres undefined)	11.7µM	.	.	?	.
Cc1cccc(NC(=O)c2sc(C)nc2C)c1	.	49.8	.	.	84.1
SMILES	Pf growth 96h	Cycloheximide cs	HCMV inh	Pf growth 48h	Shiga inhibitor
N#Cc1ccccc1OCC(=O)Nc1ccc2c(c1)OCO2	/	/	.	/	/
Cc1ccnc(SCc2ccc(C(=O)O)cc2)n1	.	.	.	.	.
CCOc1ccccc1NC(=O)CN1C(=O)CSC(C)C1=O (centres undefined)	.	.	.	.	.
COc1ccc(NS(=O)(=O)c2ccc(I)cc2)cc1N1CCN(C)CC1	/	.	/	/	.
Nc1nnc(SCC(=O)Nc2ccc(Cl)cc2)s1	/	/	.	/	/
CCCCn1nnnc1C1(C)CCC(=O)N1Cc1cccnc1 (centres undefined)	/	/	.	/	/
Cc1ccc(-c2csc(-c3ccncc3)n2)cc1	.	26	.	?	96
CCc1ccccc1NC(=O)N1CCCC(CCC(=O)N(C)CCc2ccccn2)C1 (centres undefined)	?	.	.	.	.
CC(=O)c1cc2c(cc1NC(=O)CSc1nc3ccc(C)cc3[nH]1)OCO2	.	20	?	?	.
CC(C)(C)n1cc(C(=O)c2ccccc2OCCCF)cn1	.	.	.	.	.
COC(=O)c1[nH]c2cc(OC)ccc2c1NC(=O)CCN1CCCCC1	.	.	.	.	.
COc1ccc([C@H]2CC(=O)C[C@@H](CCn3cc(-c4cccnc4)nn3)O2)cc1	/	/	.	/	/

Screening results deposited in PubChem by National Center for Advancing Translational Sciences (NCATS).
